Among the data in PubChem BioAssay (NCI) are growth values, retold here.

Compounds without any hit were thinned out: in the full panel of roughly 83,000, 20% have a hit.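 Testing used 96-well plates and a 48-hour single-concentration exposure. Example: -40 means 40% of the starting cells died.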 Values without a mark were called inactive. The source made the active and inactive calls. The calls were made as follows: active = growth percent below 10; inactive = the rest.

Test systems include DU-145 prostate; K-562 leukemia; MALME-3M melanoma; MDA-MB-231 breast; RXF 393 renal; SF-268 CNS; SF-295 CNS; SF-539 CNS; UACC-257 melanoma; M14 melanoma.
Holding throughout (test): NCI-60 one-dose screen, 48 h (100 = growth as untreated, 0 = no growth, -100 = all killed)
Common to all, as to conditions: 10 µM unless noted

In the case of `N#Cc1c(-c2ccc(F)cc2)nc(N=Nc2c(O)[nH]c3ccccc23)nc1N1CCOCC1`, the growth with DU-145 prostate is 69.1%; in the experiment on K-562 leukemia it was 91.8%; in the experiment with MALME-3M melanoma it was 63.7%; in the experiment with MDA-MB-231 breast it was 66%; with RXF 393 renal it was 62.8%; in the experiment with SF-268 CNS, 77.3%. For the same compound, the growth with SF-295 CNS is 70.2%; in the experiment on SF-539 CNS, 85.5%; in the experiment with UACC-257 melanoma, 77.8%; in the experiment on M14 melanoma it was 72.3%.

As to `CC(C)C1=C[C@@]23CC[C@H]4[C@](C)(COCCC#N)CCC[C@]4(C)[C@H]2C[C@@H]1[C@@H]1[C@H]3[C@@H](OCCC#N)CC[C@@H]1OCCC#N`, the growth in the experiment on DU-145 prostate is 51.4%; in the experiment on K-562 leukemia, 20.2%; with MALME-3M melanoma, 61.4%; with MDA-MB-231 breast, 59.5%; in the experiment on RXF 393 renal, 11.8%; with SF-268 CNS, 48.4%. Moreover, the growth was 28.7% in the experiment on SF-295 CNS, 52.8% in the experiment with SF-539 CNS, 40.9% in the experiment with UACC-257 melanoma and 31.4% in the experiment on M14 melanoma.

Regarding `Cc1cccc(C)c1NCc1nnc(-c2ccc(O)cc2)o1`, the growth in the experiment with DU-145 prostate was 110%; in the experiment on K-562 leukemia, 126%; in the experiment with MALME-3M melanoma, 101%; with MDA-MB-231 breast it was 103%; in the experiment with RXF 393 renal it was 108%; in the experiment on SF-268 CNS, 101%. Besides, the growth with SF-295 CNS was 96.5%; with SF-539 CNS, 97.8%; in the experiment with UACC-257 melanoma it was 111%; in the experiment on M14 melanoma it was 98.5%.

On to `CCN1CCN(Cc2ccc(NC(=O)c3cccc(C#Cc4cccc5[nH]nc(N)c45)c3)cc2C(F)(F)F)CC1`, for which the growth in the experiment with DU-145 prostate is -70% (active); in the experiment on K-562 leukemia, -43.8% (active); in the experiment with MALME-3M melanoma it was -71.4% (active); in the experiment on MDA-MB-231 breast, -85% (active); with RXF 393 renal, -92% (active); with SF-268 CNS, -41.5% (active). In addition, the growth was -88.4% (active) with SF-295 CNS, -98% (active) in the experiment with SF-539 CNS, -75.7% (active) in the experiment on UACC-257 melanoma and -83.5% (active) in the experiment on M14 melanoma.

For the compound `CCCCCCC/C=C/[C@H]1O[C@]23C(=O)C[C@@]4(C[C@@H](OC5OC(CO)C(O)C(O)C5O)C[C@@H]4[C@H]2C=C1C)OC3=O` (stereo not given in full), the growth in the experiment on DU-145 prostate is 39.8%; in the experiment with K-562 leukemia it was 9.99% (active); with MALME-3M melanoma, 7.25% (active); in the experiment on MDA-MB-231 breast, 5.73% (active); in the experiment with RXF 393 renal it was -43.7% (active); in the experiment on SF-268 CNS, 48.3%. In addition, the growth with SF-295 CNS was 58.5%; in the experiment on SF-539 CNS, -14.3% (active); in the experiment with UACC-257 melanoma it was 29%; in the experiment with M14 melanoma, -12.2% (active).

On to `COc1cc2nc3c(=O)n(-c4ccc(C#N)cc4)cnn3c(=O)c2cc1OC`, for which the growth in the experiment on DU-145 prostate was 103%; in the experiment on K-562 leukemia, 106%; in the experiment on MALME-3M melanoma it was 87.5%; with MDA-MB-231 breast, 103%; in the experiment with RXF 393 renal, 100%; with SF-268 CNS, 88.5%. Further, the growth in the experiment with SF-295 CNS was 99.8%; in the experiment on SF-539 CNS, 94.9%; with UACC-257 melanoma it was 110%; in the experiment on M14 melanoma, 94.1%.

As for `COc1ccccc1N1CCN(CCCOc2ccc(C(=O)/C=C3/C(=O)Nc4ccccc43)cc2)CC1`, the growth with DU-145 prostate was 81.8%; in the experiment with K-562 leukemia, 17.6%; with MALME-3M melanoma, 66.5%; in the experiment with MDA-MB-231 breast, 57%; in the experiment on RXF 393 renal, 72.4%; with SF-268 CNS, 86.9%. For the same compound, the growth in the experiment with SF-295 CNS was 71.1%; in the experiment with SF-539 CNS, 81.5%; in the experiment on UACC-257 melanoma, 90.2%; in the experiment with M14 melanoma, 66%.

Consider `Cc1nccc2c3ccc(OCc4cn(-c5ccccc5)nn4)cc3n(CCCc3ccccc3)c12`, for which the growth is 88.6% with DU-145 prostate; 36.5% with K-562 leukemia; 90.4% in the experiment with MALME-3M melanoma; 79.6% in the experiment on MDA-MB-231 breast; 69.7% in the experiment on RXF 393 renal; 88.3% with SF-268 CNS. Moreover, the growth is 74.8% in the experiment on SF-295 CNS, 78.2% in the experiment with SF-539 CNS, 55.9% in the experiment on UACC-257 melanoma and 83.3% in the experiment with M14 melanoma.

`CCOC(=O)c1ccc(Nc2ncnc3ccc(NC(=O)c4ccccc4)cc23)cc1`: the growth in the experiment on DU-145 prostate is 105%; with K-562 leukemia, 71.9%; in the experiment with MALME-3M melanoma, 109%; with MDA-MB-231 breast it was 98.2%; in the experiment on RXF 393 renal, 80.7%; with SF-268 CNS it was 91.3%. The growth in the experiment on SF-295 CNS is 95.3%; in the experiment with SF-539 CNS, 101%; in the experiment on UACC-257 melanoma, 103%; with M14 melanoma, 93.8%.

Regarding `Cc1cc(C)cc(Nc2nccc(-c3c(-c4ccc(F)cc4)ncn3C3CCNCC3)n2)c1`, the growth was 9.38% (active) with DU-145 prostate; -33.3% (active) in the experiment on K-562 leukemia; -36.1% (active) in the experiment with MALME-3M melanoma; 7.44% (active) with MDA-MB-231 breast; 18.3% in the experiment on RXF 393 renal; 28.4% in the experiment with SF-268 CNS. The growth with SF-295 CNS is 5.75% (active); in the experiment with SF-539 CNS it was 31.3%; in the experiment with UACC-257 melanoma it was -50.6% (active); in the experiment with M14 melanoma, -86.4% (active).

For the compound `COC(=O)/C=C/c1cc(OC)c2c(c1)[C@@H](C(=O)OC)[C@H](c1ccc(OC)c(OC)c1)O2`, the growth was 14% in the experiment with DU-145 prostate; 10.8% in the experiment on K-562 leukemia; 44.3% with MALME-3M melanoma; 53.4% in the experiment on MDA-MB-231 breast; -12.2% (active) with RXF 393 renal; 59.6% with SF-268 CNS. The growth in the experiment on SF-295 CNS is 18.4%; with SF-539 CNS, -7.1% (active); with UACC-257 melanoma it was 44.7%; with M14 melanoma, 2.02% (active).
